Out of some 330,000 compounds screened, about 670 (0.2%) were called active.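 Rule for the calls: active = activity change below a set negative limit, meaning inhibition stronger than a set level (cut at about -70% in these data); inconclusive = activity change between two set negative limits; inactive = the rest.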 Shown is part of a subset that was picked to be rich in actives.
Target: Thyrotropin receptor (Homo sapiens) (UniProt P16473)
Experiment: Antagonists of the Thyroid Stimulating Hormone Receptor: HTS campaign
Conditions: TSHR-expressing cells, TSH-stimulated cAMP HTRF, 2 h; at 11.5 µM; hits give low values
Outline: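 TSHR-expressing cells were treated with compounds, then stimulated with TSH at EC80 (4nM final) for 2 hours at 37 deg C. Cellular cAMP was measured by HTRF competition between lysate cAMP and cAMP-d2 for a cryptate-labelled anti-cAMP antibody.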
% is set by controls: 0 for no effect and ±100 for the full control effect.

Sequence of Thyrotropin receptor (Homo sapiens) (P16473 whole entry, looked up): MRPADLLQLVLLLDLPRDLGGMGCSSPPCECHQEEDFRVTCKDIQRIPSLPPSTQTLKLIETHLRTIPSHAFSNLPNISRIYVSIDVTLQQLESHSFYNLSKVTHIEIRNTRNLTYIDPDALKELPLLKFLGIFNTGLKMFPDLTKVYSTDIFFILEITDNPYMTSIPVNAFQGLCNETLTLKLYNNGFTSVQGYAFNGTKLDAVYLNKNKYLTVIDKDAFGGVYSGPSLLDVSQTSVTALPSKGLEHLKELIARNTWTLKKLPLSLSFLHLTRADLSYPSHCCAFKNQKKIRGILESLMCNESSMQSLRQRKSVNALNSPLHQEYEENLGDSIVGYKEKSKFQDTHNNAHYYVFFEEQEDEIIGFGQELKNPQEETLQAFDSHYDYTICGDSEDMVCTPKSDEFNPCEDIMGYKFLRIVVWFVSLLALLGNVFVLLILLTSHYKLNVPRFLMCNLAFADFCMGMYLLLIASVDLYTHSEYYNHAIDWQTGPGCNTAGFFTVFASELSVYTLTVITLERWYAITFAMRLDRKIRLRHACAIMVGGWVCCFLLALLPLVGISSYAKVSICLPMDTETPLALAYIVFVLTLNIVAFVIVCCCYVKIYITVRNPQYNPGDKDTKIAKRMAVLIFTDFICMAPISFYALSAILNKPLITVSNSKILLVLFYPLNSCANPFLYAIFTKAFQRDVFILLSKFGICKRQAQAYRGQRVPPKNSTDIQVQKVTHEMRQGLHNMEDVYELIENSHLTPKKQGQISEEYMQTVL

Activity change, negative = inhibition, active:
NC(=O)C1(N2CCCCC2)CCN(C(=O)c2ccc(C#Cc3ccccc3)o2)CC1 -75.1%
Cc1ccc(Nc2nc(N3CCOCC3)nc(N3CCOCC3)n2)cc1Cl -135%
N#Cc1nc(Cc2cccc3ccccc23)oc1NCc1ccc2c(c1)OCO2 -94.7%
O=C(NC(Nc1nc2ccc([N+](=O)[O-])cc2s1)(C(F)(F)F)C(F)(F)F)c1ccccc1 -78.9%
COc1cc(NC(=O)c2ccccc2NS(=O)(=O)c2ccc(Cl)s2)cc(OC)c1 -75.8%
Cc1sc2ncn(CC(=O)NCCCC(=O)NCc3ccc(F)cc3)c(=O)c2c1C -97.7%

Activity change, negative = inhibition, inactive:
Cc1ccc(S(=O)(=O)N2[C@@H](c3ccc(Br)cc3)C(C(=O)O)=C[C@H]2CC2CCCC2)cc1 -5.29%
CC1(C)CC(CCC(=O)Nc2ccccc2Cl)C(=O)O1 (stereo unspecified) 13.5%
Cc1ccc(S(=O)(=O)N(C)c2ccc(OCC(=O)NC3=NCCS3)cc2)cc1 26.8%
Cc1ccccc1CN1C[C@@H]2C[C@@H](c3cn(C)nc3-c3ccccc3)N3CCC[C@@]23C1=O 2.86%
CS(=O)(=O)N(CC(=O)N/N=C/c1ccccn1)c1ccc(Oc2ccccc2)cc1 -9.31%
O=P(O)(CN1CCCCCC1)C1Cc2ccccc2C1 34.6%
Cc1ccc(CN2CCNC(=O)C2CC(=O)NCc2csc(C(C)C)n2)cc1 (stereo unspecified) 12.6%
CC(NC(=O)CNC(=O)Cc1cccc2ccccc12)c1ccc(S(N)(=O)=O)cc1 (stereo unspecified) -28.1%
CCOc1ccc(N(CC(=O)NC2CCCCCC2)S(=O)(=O)c2c(C)[nH]c(=O)[nH]c2=O)cc1 -10.6%
CCCCn1c(N)c(N(CCOC)C(=O)COc2c(C)cccc2C)c(=O)[nH]c1=O -0.316%
Cc1cc(C)c2c(-c3ccc(F)cc3)c(C#N)c(=O)n(C)c2n1 -4.99%
COc1cccc(CCNC(=O)COc2cccc3c2OC(C)(C)C3)c1 -10.3%
CCn1ccnc1CNC(=O)CC1C(=O)NCCN1CCCc1ccccc1 (stereo unspecified) 8.41%
CCN(CC(=O)Nc1ccccc1C(F)(F)F)C(=O)CSCc1c(C)noc1C 4.59%
COc1ccc(CC(=O)N/N=C/c2cc([N+](=O)[O-])cc(Br)c2O)cc1 1.63%
CCN(Cc1ccccc1)C(=O)Cc1ccc(OC)c(S(=O)(=O)N2CCOCC2)c1 0.0578%
C=CCn1c(SCc2ccc(C(=O)NCCO)cc2)nc2ccccc2c1=O -4.95%
Cc1ccccc1NC(=O)CSc1nc2ccc(Nc3nc(N4CCOCC4)nc(N4CCOCC4)n3)cc2s1 -6.48%
CC(NC(=O)COC(=O)c1cc(=O)[nH]c2ccccc12)c1ccccc1 (stereo unspecified) -4.46%
CC(C)(O)C#Cc1ccc(C(=O)N2CCC(C(N)=O)(N3CCCCC3)CC2)cc1 2.47%
CC(=O)N1c2ccc(S(=O)(=O)NCCC(=O)N(C)C3CCCCC3)cc2CC1C (stereo unspecified) 4.56%
CCOC(=O)NN1C(=O)c2ccccc2NC1c1ccccc1O (stereo unspecified) 8.06%
Cc1cc(=O)oc2c(C)c(OC(C)C(=O)NC3CCN(Cc4ccccc4)CC3)ccc12 (stereo unspecified) -2.61%
C/C(=N\NC(=O)c1cc(-c2ccc(O)cc2)nc2ccccc12)c1cccnc1 0.505%
N=C1C(c2nc3ccccc3s2)=C(O)CN1NC(=O)c1ccc([N+](=O)[O-])cc1 -1.44%
Cn1cc(CCC(=O)NCc2ccc3c(c2)OCO3)c2ccccc21 5.66%
CCN(CC)C(=O)CSc1nnc(-c2ccc(S(=O)(=O)NCc3ccccc3Cl)cc2)o1 -13.6%
CN1CCCc2cc(C#N)c(=O)[nH]c21 4.52%
O=C(NCc1ccccc1Cl)C1CCCO1 (stereo unspecified) -3.41%
COc1ccc(NC(=O)CSc2nnc(Cc3ccccc3)c(=O)n2N)cc1 7.33%
CCCCCCCCc1c(O)nc(-n2[nH]c(C)c(CCO)c2=O)[nH]c1=O 7.75%
CCOc1ccc(C(CC(=O)O)NC(=O)C23CC4CC(CC(C4)C2)C3)cc1OC (stereo unspecified) -4.83%
Cc1sc2ncn(CC(=O)NCCCC(=O)N3CCN(c4ccccc4F)CC3)c(=O)c2c1C 3.65%
CCNC(=O)NC(=O)C(C)OC(=O)C1CCN(S(=O)(=O)c2ccccc2F)CC1 (stereo unspecified) 15.3%
COc1ccc(CCNCc2c(-c3ccccc3)n(C)c3ccccc23)cc1 5.27%

Reference: PubChem BioAssay AID504810 (National Center for Advancing Translational Sciences (NCATS), 2011)
